Source: PubChem BioAssay
PrPC surface inh: cell surface PrPC inhibition, primary TR-FRET screen | inhibition, % at 13.8 µM | P04156 | TR-FRET read-out | 0.43% of 370,000 active; in the data active = inhibition above about 24%
SARS 3CLpro inh: SARS-CoV 3CLpro protease inhibition; P0C6X7; recombinant SARS-CoV 3CLpro, quenched FRET peptide cleavage; inhibition, % at 6 µM; 0.14% of 290,000 active; in the data active = inhibition above about 12%
BJeLR viability: kills HRASV12-expressing BJeLR cells; BJeLR (HRASV12) viability, CellTiter-Glo ATP luminescence, 48 h; inhibition, % (concentration not given with the values); 0.17% of 300,000 active; in the data active = inhibition above about 50%
VHR inh abs: DUSP3 (human) phosphatase inhibition; inhibition, % at 13.3 µM; P51452; 0.52% of 290,000 active; recombinant VHR phosphatase, pNPP absorbance; in the data active = inhibition above about 50%
Target sequence (P51452 whole entry, looked up): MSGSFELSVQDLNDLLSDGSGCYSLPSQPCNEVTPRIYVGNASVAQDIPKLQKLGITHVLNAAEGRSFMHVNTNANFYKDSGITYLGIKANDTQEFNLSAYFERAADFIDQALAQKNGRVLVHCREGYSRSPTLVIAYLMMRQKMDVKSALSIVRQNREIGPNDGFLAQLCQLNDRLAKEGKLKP
Each line names hits and unclear results; the compound was inactive in the other large screens. This is a sample that favours compounds with a hit; in the whole collection about 1.1% have one here.

COc1ccc(C(=O)Nc2nc3ccccc3s2)c(OC)c1	BJeLR viability 53
COC(=O)[C@]12C[C@H](CC(=O)N3CCCC3)C(=O)N(Cc3ccccc3)C1=C[C@H](C1CCCC1)O[C@@H]2C	none (no result: SARS 3CLpro inh, BJeLR viability, VHR inh abs)
CCOC(=O)C1(C)CCCN1C(=O)c1ccccc1OC (stereo unspecified)	none (no result: SARS 3CLpro inh, BJeLR viability, VHR inh abs)
NS(=O)(=O)c1ccc(NC(=O)c2cc(-c3cccs3)nc3ccccc23)cc1	BJeLR viability 63
CCN(c1ccccc1)S(=O)(=O)c1ccc(NC(=O)c2nc(S(C)(=O)=O)ncc2Cl)cc1	none (no result: PrPC surface inh)
CCCCN1C(=O)C(C(=O)OCc2ccccc2)CC2=C1CCCC2=O (stereo unspecified)	none (no result: SARS 3CLpro inh, BJeLR viability, VHR inh abs)
COc1ccc(-c2ccc3c(n2)CCCN3S(=O)(=O)c2ccc(OC)cc2)cc1	none (no result: SARS 3CLpro inh, BJeLR viability, VHR inh abs)
COc1ccc(C2C(C(=O)N3CCOCC3)CC(=O)N2c2ccc(OC)cc2)cc1 (stereo unspecified)	none (no result: SARS 3CLpro inh, BJeLR viability, VHR inh abs)
Cc1oc(-c2ccccc2Cl)nc1CS(=O)CC(=O)NCCCN1CC(C)CC(C)C1 (stereo unspecified)	VHR inh abs 52
CC1(C(=O)N(CC(=O)NC2CCCC2)Cc2ccc(Cl)cc2)CC(=O)N=C2C=CC=CN21 (stereo unspecified)	VHR inh abs 52.0
Cc1cc(C)c(C)c(OCCNCc2ccccc2)c1	VHR inh abs 52.0
COc1ccc(C(=O)OCCc2ccc(O)cc2)cc1	none
COc1ccccc1N(CC(=O)N1CCCCCC1)S(=O)(=O)c1ccc(C)cc1	VHR inh abs 50
COc1ccccc1Oc1ccnc2cc(Cl)ccc12	VHR inh abs 58
COc1ccc(CC(=O)Nc2ccc(C(=O)O)cc2NC(=O)Cc2ccc(OC)cc2)cc1	VHR inh abs 57
CC(=O)CC[C@H]1CC[C@]2(CCCN(C(=O)C3CCCCC3)C2)O1	none (no result: SARS 3CLpro inh, BJeLR viability, VHR inh abs)
Cc1nn(-c2ccccc2)c(Cl)c1CN(C(=O)CCl)c1ccc(Cl)cc1	BJeLR viability 133
COc1ccc(CN(CC(=O)NCc2ccccc2)C(=O)CCC(=O)Nc2cc(C)ccn2)cc1	VHR inh abs 52
Cc1sc2cc3c(c(C(=O)c4ccccc4)[n+]2c1C)-c1cccc2cccc-3c12	BJeLR viability 68.0
CC1SC(c2ccc(Cl)cc2Cl)NC1=O (stereo unspecified)	VHR inh abs 57
O=c1[nH]c(N/N=C\c2ccc(F)cc2)nc2ccccc12	VHR inh abs 57
C=Cc1cnc([N+](=O)[O-])n1C	none (no result: SARS 3CLpro inh, BJeLR viability, VHR inh abs)
COc1ccccc1N(CC(=O)N1CCCC1)S(=O)(=O)c1ccc(C)cc1	none
COc1ccc(-c2nc3ccc(C)cn3c2Cc2ccsc2)cc1OC	none (no result: SARS 3CLpro inh, BJeLR viability, VHR inh abs)
Cc1csc(SC(C)C(=O)NCC2CCCO2)n1 (stereo unspecified)	none (no result: SARS 3CLpro inh, VHR inh abs)
O=S(=O)(c1ccccc1)N1CCN(S(=O)(=O)c2ccc3c(c2)OCCO3)CC1	none (no result: SARS 3CLpro inh, BJeLR viability, VHR inh abs)
CC(=O)Nc1ccc(NC2=C/C(=N/S(=O)(=O)c3cccs3)c3ccccc3C2=O)cc1	none
Cc1ccc(S(=O)(=O)c2ccc([N+](=O)[O-])cn2)cc1	PrPC surface inh 70
CCCn1c(-c2ccccc2)cc(SC)c(C#N)c1=O	none
Cc1nc(CN2CCC(c3ccccc3)CC2)cc(=O)[nH]1	VHR inh abs 53
CCOC(=O)[C@]12CCCCC/C=C\1N(Cc1ccc(OC)cc1)C(=O)[C@H]2CC(=O)NCc1cccs1	none (no result: SARS 3CLpro inh, BJeLR viability, VHR inh abs)
CSc1cc(-c2ccccc2)n(Cc2ccccc2Cl)c(=O)c1C#N	BJeLR viability 51.1
Cc1cc(=O)c(C(=O)O)c(C)n1-c1ccccc1	none (no result: SARS 3CLpro inh, BJeLR viability, VHR inh abs)
O=C1NN(c2ccccc2)C(=O)/C1=C/c1ccc(-c2ccc(C(=O)O)cc2)o1	none
COCC(=O)N1CCC(n2nccc2NC(=O)CCOc2ccccc2)CC1	VHR inh abs 55.5
O=C(Cn1c(/C=C/c2ccccc2)nc2ccccc21)Nc1ccc(F)cc1	VHR inh abs 51
CCOC(=O)c1ccc2c(c1)n(CC)c(/C=C/N(C)c1ccccc1)[n+]2CC	none
O=c1n(Cc2ccccc2)c(O)c2n1Cc1ccccc1N=C2c1ccccc1	none (no result: SARS 3CLpro inh, BJeLR viability, VHR inh abs)
O=C(O)C1CCCC2CN3CCc4c([nH]c5ccccc45)C3C(O)C21 (stereo unspecified)	VHR inh abs 56
CCc1cc(CNC(=O)c2ccc(OC)c(OC3CCN(C(C)C)CC3)c2)on1	VHR inh abs 57.1
CC(C)(C)C(=O)NC(=S)NNC(=O)c1sc2ccccc2c1Cl	none (no result: PrPC surface inh)
Cc1nn(-c2cccc(Cl)c2)c2nc(-c3ccco3)cc(C(=O)O)c12	none
Nc1cc(C(=O)OCC(=O)NNC(=O)c2cccs2)ccc1Cl	none (no result: SARS 3CLpro inh, VHR inh abs)
COc1cc(/C=N/NC(=O)c2cc[n+]([O-])cc2)cc(OC)c1OC	VHR inh abs 56
O=C(c1ccccc1)c1c2c(cc3sc4ccccc4[n+]13)-c1cccc3cccc-2c13	none (no result: BJeLR viability)
O=C1CCCN1c1ccc(S(=O)(=O)NCCOc2ccccc2)cc1	none
Cc1cc(F)ccc1S(=O)(=O)Nc1nc2ccccc2nc1Cl	none
